TbPYK inhibitor = blocks Trypanosoma brucei pyruvate kinase. Q57TT1. TbPYK enzyme, Kinase-Glo Plus ATP luminescence, 45 min. Potency, µM (top dose mostly 76.8 µM), actives largely listed as inhibitors. 0.12% of 410,000 active; note: nearly all actives have a fitted effect of over 50% in size
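Assay buffer: 50 mM TEA pH 7.2, 100 mM KCl, 10 mM MgCl2, 0.05% BSA, 0.01% Tween-20. Pyruvate kinase from T. brucei plus substrate met compound, then ADP (130 uM final). Luminescence was read post 45 min RT.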
FMDV inh = foot and mouth disease virus antiviral activity; AID 1159524; FMDV antiviral cell-based qHTS; Potency, µM (highest dose often 57.9 µM), usual class: inhibitors; 1.2% of 410,000 active; calls by dose curve; tested in HEK293T cells; note: read-out not given here; nearly all actives have a fitted effect of over 45% in size
Sm TGR inh = S. mansoni TGR enzyme inhibition; Q962Y6; Potency, µM (titrated, usually from 114 µM), hits mostly inhibitors; purified TGR, DTNB reduction, TNB absorbance 405 nm; 3% of 360,000 active; AID 485364; note: nearly all actives have a fitted effect of over 60% in size
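Kinetic colorimetric format: TGR-catalysed, NADPH-driven DTNB reduction monitored via TNB absorbance. Enzyme dispensed at 20 nM; compound exposure 15 min at room temperature before reaction start.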
RE007 growth inh = less growth of the S. pombe RE007 Vpr strain; S. pombe RE007 Vpr strain, BacTiter-Glo ATP luminescence, 24 h; Potency, µM (series often up to 92.2 µM), actives largely listed as inhibitors; 0.21% of 360,000 active; active = well fitted falling curve with a large enough effect; inconclusive = small, poorly fitted or top-dose-only effect; inactive = no such curve, though single readings can be large or run the other way; note: nearly all actives have a fitted effect of over 50% in size
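Fission yeast strain RE007, carrying one chromosomally integrated HIV-1 vpr copy, was seeded at OD 0.01 in PMG+AL medium with 23 nL pinned compound. After 24 h at 30 °C and 99% humidity, viability was read by BacTiter-Glo luminescence.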
Large screens that a line does not name were inactive. A selection: hits, their analogues and other compounds. The true share with any hit is near 3.7%. Unless noted, calls come from the whole dose curve; as a rule, active = well fitted curve in the direction sought with a large enough effect; inconclusive = small, poorly fitted or top-dose-only effect, or another doubt; inactive = no such curve, though single readings can be large; an effect the other way counts as inactive or inconclusive.

CCc1cccc(NC(=O)CSC2=NS(=O)(=O)c3ccccc32)c1	TbPYK inhibitor inconclusive, Sm TGR inh 3.16µM
CCOC(=O)C(C(=O)OCC)C(C(=O)OCC)N1CCOCC1 (configuration not stated)	TbPYK inhibitor inconclusive, FMDV inh 31.6µM, Sm TGR inh 0.631µM
COc1ccc(CC(=O)N2CCc3cc(OC)c(OC)cc3C2COc2ccc(F)cc2)cc1OC (configuration not stated)	FMDV inh 25.1µM (no result: RE007 growth inh)
COC(=O)c1cc2c(n1S(=O)(=O)c1ccc(C)cc1)C(=O)C(=O)c1[nH]cc(C(=O)OCc3ccccc3)c1-2	FMDV inh 11.2µM (no result: Sm TGR inh)
CCN(Cc1ccccc1)S(=O)(=O)c1ccc(C(=O)N2CCN(c3nc4ccccc4s3)CC2)cc1	FMDV inh 10µM
Cc1ccc(CCNC(=O)NCc2noc3ccc(C)cc23)cc1	none (no result: RE007 growth inh)
CC(=O)OCCNc1cc(SC(C)C)c2nonc2c1[N+](=O)[O-]	FMDV inh inconclusive
COc1ccc(C(=O)NC(=S)Nc2ccc(CN3CCOCC3)cc2)cc1Br	FMDV inh inconclusive, Sm TGR inh 14µM
O=C(N/N=C/C=C\c1ccco1)c1ccccn1	Sm TGR inh 10µM
O=S(=O)(c1ccc(Br)cc1)N1CCCN(Cc2cccc(F)c2)CC1	none
CCCn1nc(NC(=O)c2ccco2)c2cc3ccccc3nc21	FMDV inh inconclusive, Sm TGR inh 44.7µM
COC(=O)c1cnn(-c2ccc(Cl)cc2)c1/C=N/NC(N)=S	FMDV inh 14.1µM
O=S(=O)(c1ccccc1)N1N=C(c2ccc(Cl)cc2)CC1c1ccco1 (configuration not stated)	Sm TGR inh 39.8µM
Cc1cccc(CNc2ncnc3ccc(-c4cccc(NS(C)(=O)=O)c4)cc23)c1	none (no result: TbPYK inhibitor, Sm TGR inh, RE007 growth inh)
CCc1ccc(NC(=O)N(Cc2c[nH]c3ccccc23)C2CCCCC2)cc1	none (no result: RE007 growth inh)
O=C(c1ccccc1F)N1CCN(c2ccc([N+](=O)[O-])c(NCc3cccnc3)c2)CC1	FMDV inh inconclusive
CCOc1ccc(N2C(=O)/C(=C\c3cccs3)C(=O)NC2=S)cc1	TbPYK inhibitor inconclusive, Sm TGR inh 8.9µM
O=C(Nc1ccccc1N1CCCC1)c1ccc(Br)o1	none
CC(=O)c1cc2c(cc1O)OC(C)(C)C=C2	none (no result: TbPYK inhibitor, Sm TGR inh, RE007 growth inh)
Cn1cccc1CNC(=O)Nc1ccccc1	none
CN(C)Cc1c(O)ccc2ccccc12	Sm TGR inh 1.1µM
CS/C(=N\S(=O)(=O)c1ccc(Cl)cc1)c1ccccc1	none
Cc1ccc(S(=O)(=O)Nc2cccc3cccnc23)cc1	FMDV inh 28µM
CN(C)CCCN(C(=O)CCOc1ccccc1)c1nc2c(F)cccc2s1	TbPYK inhibitor inconclusive, Sm TGR inh 0.4µM
CN(C)CCN(C(=O)CCS(=O)(=O)c1ccccc1)c1nc2cc3c(cc2s1)OCO3	Sm TGR inh inconclusive
CCc1ccc(-c2nc(CSCC(=O)N3CCN(c4ccc(F)cc4)CC3)c(C)o2)cc1	FMDV inh inconclusive (no result: RE007 growth inh)
COc1ccc(C(=O)N2c3nc(-c4ccco4)nn3C3(CCCCC3)[C@@H]3CCCC[C@@H]32)cc1OC	TbPYK inhibitor inconclusive, Sm TGR inh 11µM (no result: RE007 growth inh)
CCOC(=O)c1c(S(=O)(=O)NCC(=O)Nc2cccc(CC)c2)c(C)n(C)c1C	none (no result: RE007 growth inh)
CC(C)Cc1nnc(NS(=O)(=O)c2ccc([N+](=O)[O-])cc2)s1	Sm TGR inh inconclusive
CCOc1ccc(N2C(=O)NC(=O)/C(=C/c3cnc(SC)nc3)C2=O)cc1	TbPYK inhibitor inconclusive, Sm TGR inh 8.91µM
COc1cc2c(cc1OC)C(COc1ccc3c(C)cc(=O)oc3c1)N(C(=O)CC(C)C)CC2 (configuration not stated)	none (no result: RE007 growth inh)
COc1ccc(-c2nn(C)c3sc(C(=O)N4CCN(c5cccc(C)c5C)CC4)cc23)cc1OC	Sm TGR inh 25.1µM (no result: RE007 growth inh)
CCCOc1ccc(/C=C2/C(=O)ON=C2C)cc1Cl	TbPYK inhibitor inconclusive, Sm TGR inh inconclusive
O=c1[nH]c(=S)n(-c2ccccc2F)c(O)c1C=NCc1ccco1	none
O=C(O)c1cc(-c2ccc(/C=C3\NC(=O)N(c4ccccc4)C3=O)o2)ccc1Cl	Sm TGR inh 50µM
CCOC(=O)CCn1cnc2onc(-c3cc(OC)ccc3Cl)c2c1=O	none (no result: RE007 growth inh)
COc1cccc(NC(=O)CSc2nc(-c3ccccc3Cl)nc3c2Cc2c(CO)cnc(C)c2O3)c1	Sm TGR inh inconclusive (no result: RE007 growth inh)
CC(C)N(Cc1cc2ccccc2[nH]c1=O)C(=O)c1ccco1	Sm TGR inh 28.2µM
